Screening results: PubChem BioAssay, National Center for Advancing Translational Sciences (NCATS)
In the library only some 12% were active in any assay of this set; here they are far more common.
Pf growth 96h = P. falciparum growth inhibition at 96 hours; Potency, µM (series often up to 28.7 µM), actives largely listed as inhibitors; P. falciparum luciferase reporter growth, 96 h; 6.9% of 320,000 active; AID 504834
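Cell-based qHTS: luciferase-tagged P. falciparum in erythrocytes (2% hematocrit, 0.05% parasitemia final) incubated with compounds for 96 hours, 37 C, 5% CO2; luciferase detection reagent then added and luminescence measured.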
Sm TGR inh = S. mansoni TGR enzyme inhibition; purified TGR, DTNB reduction, TNB absorbance 405 nm; Potency, µM (doses to about 114 µM), most hits filed as inhibitors; Q962Y6; AID 485364; 3% of 360,000 active; further: nearly all actives have a fitted effect of over 60% in size
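Kinetic colorimetric format: TGR-catalysed, NADPH-driven DTNB reduction monitored via TNB absorbance. Enzyme dispensed at 20 nM; compound exposure 15 min at room temperature before reaction start.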
SARS PLP yeast = inhibitors of SARS-CoV papain-like protease in yeast; S. cerevisiae expressing SARS-CoV PLpro, growth rescue; Potency, µM (doses to about 32.9 µM), most hits filed as activators; 0.19% of 330,000 active; calls by dose curve; further: nearly all actives have a fitted effect of over 55% in size
Pf growth 48h = inhibits P. falciparum growth in the first generation, 48 h; Potency, µM (series often up to 28.7 µM), usual class: inhibitors; 5.9% of 310,000 active; P. falciparum luciferase growth in erythrocytes, 48 h
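Firefly luciferase activity from engineered P. falciparum reports growth; inhibitors lower the luminescent signal. Cultures contained 2% hematocrit erythrocytes at 0.1% final parasitemia.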
Numbers stand for hits; – = inactive; ? = inconclusive; · = not tested or not shown; ! = not confirmed by another sample. Unless noted, the call rests on the fitted dose curve; in most records, active means well fitted curve in the direction sought with a large enough effect; inconclusive means small, poorly fitted or top-dose-only effect, or another doubt; inactive means no such curve, though single readings can be large; an effect the other way counts as inactive or inconclusive.

SMILES | Pf growth 96h | Sm TGR inh | SARS PLP yeast | Pf growth 48h
COc1ccc(OC)c(NC(=O)C(=O)c2cn(CC(=O)N3CCCC3)c3ccccc23)c1 | 4.65µM | – | – | 9.28µM
O=C(N1CCOCC1)N(Cc1cccs1)C1CCCC1 | 7.4µM | – | – | –
CCN1C(Nc2ccccc2)=NC[C@@H]1Cc1ccccc1 | – | 25µM | – | ?
COc1ccccc1N1C[C@@H]2C[C@@H](c3ccco3)N3CCC[C@@]23C1=O | ? | ? | – | ?
O=c1cc(CO)oc(C(Nc2ccccn2)c2ccc(F)cc2)c1O (configuration not stated) | – | 2.51µM | – | –
CCOc1nc(Nc2ccc(OC)cc2)nc(OCC)n1 | · | – | – | –
CN(C(=O)COC(=O)c1ccccc1NCCO)C1CCS(=O)(=O)C1 (configuration not stated) | – | – | – | –
CCC(C)(C)n1nnnc1C(c1cc2cccc(C)c2[nH]c1=O)N1CCN(C(=O)c2ccco2)CC1 (configuration not stated) | – | – | – | 1.2µM
COc1cc2c(cc1O)CC[C@@H]1[C@@H]2CC[C@]2(C)[C@@H](O)CC[C@@H]12 | · | – | – | ·
CCC(CO)Oc1cc(NCc2cccc(F)c2)c2ncn(C(C)C)c2c1 (configuration not stated) | · | · | – | ·
Cc1ccc2c(c1)N(C(=O)N1CCC(C(=O)NC3CCCCCC3)CC1)CCO2 | · | – | · | ·
COC(=O)CCCC(=O)N1CCCC(C(=O)c2ccc(OC)cc2C)C1 (configuration not stated) | 15µM | – | – | –
CCCCCCCNC(=O)C1(CC2CC(c3cccc(Br)c3)=NO2)CCN(C(=O)CCCCCBr)CC1 (configuration not stated) | ? | ? | – | 13.1µM
Cc1c(NC(C)c2ccccc2O)c(=O)n(-c2ccccc2)n1C (configuration not stated) | ? | 40µM | – | ·
c1ccc(-c2nnc(-c3ccccn3)nc2NC2CCCCC2)cc1 | · | – | – | 0.928µM
O=C(c1ccco1)N1CCN(C(=O)c2cc3sccc3n2Cc2ccccc2)CC1 | – | – | – | 11.7µM
Cc1ccc2ncc3c(-c4ccccc4)nn(CC(=O)NC4CCCCC4)c3c2c1 | · | – | · | ·
O=C(NCCc1ccccc1)c1ccc(Nc2nc3ccccc3n3nnnc23)cc1 | · | – | · | ·
COC(=O)CCn1[nH]c(=O)c2ccccc2c1=O | 9.28µM | – | – | –
CC1CCN(CC(CS(=O)(=O)c2ccc([N+](=O)[O-])cc2)N2CCC(C)CC2)CC1 (configuration not stated) | ? | 2.5µM | – | ?
CC(C)c1nnc(NC(=O)c2nc(S(=O)(=O)Cc3ccccc3F)ncc2Cl)s1 | – | 32µM | – | –
Cc1ccoc1C(=O)NCCCNC(=O)c1occc1C | – | 44.7µM | – | –
CCNC(=S)NNC(=O)C(c1ccccc1)c1ccccc1 | – | – | – | –
CCCC1Nc2ccc(C(=O)O)cc2C2C=CCC12 (configuration not stated) | – | 39.8µM | – | ?
CCOC(=O)c1ccc(Nc2c(-c3ccc(OC)cc3)nc3nc[nH]n23)cc1 | · | – | · | ·
SMILES | Pf growth 96h | Sm TGR inh | SARS PLP yeast | Pf growth 48h
CN(C)C1=NC[C@H](Cc2ccccc2)N1CCCC1CCCCC1 | 5.2µM | – | – | 7.4µM
CCOC(=O)c1ccc(N2C(=O)c3n[nH]c(C)c3C2c2ccc(OCC)cc2)cc1 (configuration not stated) | · | – | · | ·
COc1cc(C2CC(=O)Oc3c(C(CCN4CCN(c5ccccc5)CC4)c4ccc(N(C)C)cc4)c(OC)cc(OC)c32)cc(OC)c1OC (configuration not stated) | 4.1µM | – | – | 4.1µM
Cc1ccc(S(=O)(=O)NCc2ccc(N3CCN(C(=O)OC(C)(C)C)CC3)cc2)cc1 | 4.1µM | – | – | 13µM
CCOC(=O)c1cc(C#N)c(Oc2ccc(F)cc2)nc1-c1ccccc1 | – | – | – | ?
CCc1c(C)nc(N)n2c(SCC(=O)Nc3ccccc3OC)nnc12 | 10µM | – | – | –
CC(C)SC1=NC(C)(C)C=C(/C=C/c2ccc(Cl)cc2Cl)N1 | ? | 16µM | – | ·
COc1ccccc1C(=O)COC(=O)c1ccc(Cl)nc1 | – | – | – | ?
Cc1nn(-c2ccccc2)c2c1C(O)n1c(nc3ccccc31)S2 (configuration not stated) | – | – | – | 1.7µM
N=c1c(C(=O)NC2CCCCC2)cc2c(=O)n3ccccc3nc2n1Cc1ccco1 | – | – | – | 3.7µM
COCCCN(C(=O)c1cc(Cl)nc2ccccc12)c1c(N)n(Cc2ccccc2)c(=O)[nH]c1=O | – | – | – | –
CC(C)(C)NC(=O)C(c1ccc(O)cc1)N(C(=O)Cn1nnc(-c2ccc(F)cc2)n1)c1ccccc1F (configuration not stated) | ? | · | – | 12µM
CCc1c(O)nc(SCC(=O)Nc2nc3ccccc3s2)n(C2CCCCC2)c1=O | – | – | – | –
CC(=O)Nc1cc([As](=O)(O)O)ccc1O | 10.7µM | 7.08µM | – | ?
COCc1nc2cccnc2n1C1CCN(S(=O)(=O)N(C)C)CC1 | · | – | · | ·
O=C(Cn1ccn(-c2ccc(F)c(F)c2)c(=O)c1=O)Nc1ccccc1F | · | – | · | ·
Cc1c2n(c3ccccc13)CCN(C)C2 | – | – | – | –
CC(C)(C)c1ccc(Cn2nnc3c(=O)[nH]c(C4CCN(C(=O)Cc5cccs5)CC4)nc32)cc1 | · | – | – | 5.9µM
COc1ccc(OCCNC(=O)C(c2ccccc2)c2ccccc2)cc1 | – | – | – | 10.4µM
COCCN1CCn2c(nc3cc(NC(=O)NC4CCCCC4)ccc32)C1 | · | 8.9µM | – | –
CCOc1ccccc1NC(=O)CN1C(=O)COc2ccccc21 | 12µM | – | – | –
Cc1cccc(S(=O)Cc2ccc(C(=O)N3CCN(C(=O)c4ccco4)CC3)o2)c1 (configuration not stated) | – | ? | – | –
CCN(CC)S(=O)(=O)c1ccc(Cl)c(C(=O)NC2CCN(Cc3ccccc3)CC2)c1 | – | – | – | ?
CC(C)COc1cccc(-c2cc(C(=O)Nc3ccon3)c3ccccc3n2)c1 | – | – | – | 2.08µM
CC(/C=N/NC(=O)c1ccccc1F)=C\c1ccccc1 | – | – | – | –
SMILES | Pf growth 96h | Sm TGR inh | SARS PLP yeast | Pf growth 48h
Cc1cccn2c(=O)c3cc(S(=O)(=O)c4ccc(F)cc4)c(=N)n(Cc4ccco4)c3nc12 | 15µM | – | – | 10µM
COc1ccc(NC2CC(=O)N(c3cccc(C)c3)C2=O)cc1 (configuration not stated) | – | 35µM | – | –
Nc1nc(Nc2ccc(Cl)cc2Cl)nc(C(F)(F)F)n1 | – | – | – | –
CCOC(=O)c1c(NC(=O)COc2ccc(Cl)cc2C)sc(C(C)=O)c1C | · | – | · | ·
O=C(Nc1ccc(F)c(Cl)c1)c1cc(S(=O)(=O)N2CCCc3ccccc32)ccc1F | · | – | · | ·
O=C1CC(c2ccco2)CC2=C1C1c3ccccc3C(=O)N1c1ccccc1N2 (configuration not stated) | – | 35µM | – | ?
CC(C)CCn1c(=O)c2sccc2n2c(CCCC(=O)NC3CCC(C)CC3)nnc12 (configuration not stated) | · | – | · | ·
O=c1[nH]c2cc3c(cc2cc1CN(Cc1ccco1)C(=S)NCC1CCCO1)OCCO3 (configuration not stated) | ? | – | – | –
CC[C@H](C)[C@H](N)C1=N[C@H](C(=O)N[C@@H](CC(C)C)C(=O)N[C@@H](CCC(=O)O)C(=O)N[C@@H](C(=O)N[C@H]2CCCCNC(=O)[C@@H](CC(N)=O)NC(=O)[C@@H](CC(=O)O)NC(=O)[C@@H](Cc3cnc[nH]3)NC(=O)[C@@H](Cc3ccccc3)NC(=O)[C@@H]([C@@H](C)CC)NC(=O)[C@@H](CCCN)NC2=O)[C@@H](C)CC)CS1 | – | · | · | –
CCC(=O)O[C@]1(C(=O)CCl)[C@@H](C)CC2C3C[C@H](F)C4=CC(=O)C=CC4(C)[C@@]3(F)C(O)CC21C (some centres not stated) | – | · | · | 1.9µM
Cc1cc(/C=C2\C(=O)NC(=O)N(c3ccccc3)C2=O)c(C)n1-c1ccc(C(=O)O)c(Cl)c1 | – | 28µM | – | –
COc1ccc(-c2c([C@H]3[C@H]4C=CC[C@@H](C)[C@@H]4C(=O)N3Cc3ccccc3)ccc3ccccc23)cc1OC | 2.94µM | – | – | 2.33µM
NC(=S)N/N=C/c1ccccc1OC(=O)c1cc2ccccc2oc1=O | 0.59µM | – | – | 0.33µM
